The values that follow come from PubChem BioAssay.

Activity calls are given as the source filed them.

The nature of assay [1]: compounds binding Alexa647 anti-His antibody – biochemical, small-molecule microarray, 635 nm fluorescence, artefact control for SMM control protein annotation, primary screen (AID 1128).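 Also: score merges feature fluorescence with signal-to-noise for each printed compound spot.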 Conditions: higher = more signal.
The test system of assay [2] is Human papillomavirus type 1a E7 protein (residues 1-88). As to the kind of experiment: HPV1a E7 small-molecule binders, primary screen, biochemical, small-molecule microarray, residues 1-88, 635 nm (AID 1129). The note with it: small-molecule microarray binding, fluorescence 635 nm; higher = more signal.
Assay [3] has as its target Focal adhesion kinase 1 (Homo sapiens) (UniProt Q05397). As to the kind of experiment: PTK2 protein binding on printed compound slides – biochemical, small-molecule microarray, 635/667 nm fluorescence, BSA, DTT, primary screen (AID 1130).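 Also: composite of spot emission at 667 nm and signal to noise over triplicate slides.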 The note with it: 635 nm fluorescence, higher = more signal.
Assay [4] deals with Fibrinogen (Alexa647-labelled). As to the kind of experiment: Alexa647-fibrinogen binding to printed small molecules – biochemical, small-molecule microarray, 635/667 nm fluorescence, artefact control for SMM control-protein annotation, profiling panel (AID 1131).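 Also: z-score merges 667 nm fluorescence with per-spot signal-to-noise over triplicate slides.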 The note with it: fibrinogen-A647 binding fluorescence, higher = more signal.
Assay [5] deals with Follistatin (Homo sapiens) (UniProt P19883). As to the kind of experiment: FST protein binding to printed compounds – biochemical, small-molecule microarray, 635/667 nm fluorescence, primary screen (AID 1132). The note with it: 635 nm fluorescence, higher = more signal.
The target in assay [6] is Fibroblast growth factor 2 (Homo sapiens) (UniProt P09038). As to the kind of experiment: basic fibroblast growth factor binding to printed compounds – biochemical, small-molecule microarray, 635/667 nm fluorescence, primary screen (AID 1133). Conditions: FGF2, fluorescence 635/667, higher = more signal.
A short description of assay [7]: JC-1 mitochondrial potential readout, lung cancer cells – cell-based, A549, JC-1 fluorescence, basal, 24 h, 100 nL, profiling panel (AID 1138).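 Also: A549 lung adenocarcinoma cells under basal conditions with no added stimulus; test concentration not given here.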 Conditions: higher = more signal.
Another assay deals with Lefty1. As to the kind of experiment: Lefty1 protein binding to printed compounds – biochemical, small-molecule microarray, 635/667 nm fluorescence, primary screen (AID 1139). The note with it: fluorescence 635/667, higher = more signal.
Assay [8] relates to wheat germ agglutinin (Triticum aestivum), Alexa647-labelled. As to the kind of experiment: Alexa647-WGA lectin binding to printed small molecules – biochemical, small-molecule microarray, 635/667 nm fluorescence, artefact control for SMM control-protein annotation, profiling panel (AID 1140).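 Also: score merges 667 nm feature emission with signal to noise over triplicate slides.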 Conditions: WGA-A647 binding, 635 nm fluorescence, higher = more signal.
For assay [9], the target named is Luciferin 4-monooxygenase (Photinus pyralis) (UniProt P08659). As to the kind of experiment: inhibition of purified Photinus pyralis luciferase – biochemical, luminescence, purified enzyme, 2006 set, primary screen (AID 1141).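 Also: cell-free assay with purified firefly luciferase at 100 ng per well in PBS; test concentration not given here.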 Conditions: purified firefly luciferase, SteadyGlo luminescence, 30 min; higher = more signal, called active from +8 up or from −8 down.
Sequence of Luciferin 4-monooxygenase (Photinus pyralis) (P08659 whole entry, looked up): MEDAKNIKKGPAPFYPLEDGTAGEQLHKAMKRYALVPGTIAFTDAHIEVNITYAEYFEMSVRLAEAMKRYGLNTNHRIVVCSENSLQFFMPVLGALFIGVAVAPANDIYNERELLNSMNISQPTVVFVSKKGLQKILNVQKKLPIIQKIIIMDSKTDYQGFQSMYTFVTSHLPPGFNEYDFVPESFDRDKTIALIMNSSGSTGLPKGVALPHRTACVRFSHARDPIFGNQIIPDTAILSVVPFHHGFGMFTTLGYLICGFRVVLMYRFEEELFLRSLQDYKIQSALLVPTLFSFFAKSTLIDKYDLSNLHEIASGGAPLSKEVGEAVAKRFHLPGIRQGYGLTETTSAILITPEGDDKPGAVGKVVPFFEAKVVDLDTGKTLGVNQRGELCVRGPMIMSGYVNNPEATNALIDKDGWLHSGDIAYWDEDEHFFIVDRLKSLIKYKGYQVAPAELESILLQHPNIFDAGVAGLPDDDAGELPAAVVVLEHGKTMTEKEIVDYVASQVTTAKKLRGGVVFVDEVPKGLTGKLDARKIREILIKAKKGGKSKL

Sequence of Focal adhesion kinase 1 (Homo sapiens) (Q05397 whole entry, looked up): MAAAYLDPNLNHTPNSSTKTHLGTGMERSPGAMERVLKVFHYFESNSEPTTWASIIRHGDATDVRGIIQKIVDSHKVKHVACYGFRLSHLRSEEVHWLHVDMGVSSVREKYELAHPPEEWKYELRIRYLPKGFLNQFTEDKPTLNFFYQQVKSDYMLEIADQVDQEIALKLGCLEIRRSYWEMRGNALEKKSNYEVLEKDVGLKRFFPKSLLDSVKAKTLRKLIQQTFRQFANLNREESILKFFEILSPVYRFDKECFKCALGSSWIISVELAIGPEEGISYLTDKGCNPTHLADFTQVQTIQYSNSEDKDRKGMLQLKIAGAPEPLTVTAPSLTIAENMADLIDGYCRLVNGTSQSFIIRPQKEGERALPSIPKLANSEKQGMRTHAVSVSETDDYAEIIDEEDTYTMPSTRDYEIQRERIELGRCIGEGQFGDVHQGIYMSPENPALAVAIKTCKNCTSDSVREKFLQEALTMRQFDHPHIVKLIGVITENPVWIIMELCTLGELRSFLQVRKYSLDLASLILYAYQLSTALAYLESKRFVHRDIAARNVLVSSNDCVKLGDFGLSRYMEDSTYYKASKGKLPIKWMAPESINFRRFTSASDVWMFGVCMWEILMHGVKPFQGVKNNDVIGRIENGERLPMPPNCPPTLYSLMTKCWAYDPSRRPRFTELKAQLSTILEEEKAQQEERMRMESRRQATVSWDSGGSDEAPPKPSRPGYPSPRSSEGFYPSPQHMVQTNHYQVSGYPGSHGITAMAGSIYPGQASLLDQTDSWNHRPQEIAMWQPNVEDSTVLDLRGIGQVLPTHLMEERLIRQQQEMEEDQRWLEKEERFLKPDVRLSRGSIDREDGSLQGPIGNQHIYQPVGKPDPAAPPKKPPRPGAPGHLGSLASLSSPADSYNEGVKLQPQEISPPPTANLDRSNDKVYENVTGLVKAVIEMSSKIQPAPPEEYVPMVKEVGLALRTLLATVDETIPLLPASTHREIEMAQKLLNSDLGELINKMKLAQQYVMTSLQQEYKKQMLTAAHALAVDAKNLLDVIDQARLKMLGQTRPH
Sequence of Fibroblast growth factor 2 (Homo sapiens) (P09038 whole entry, looked up): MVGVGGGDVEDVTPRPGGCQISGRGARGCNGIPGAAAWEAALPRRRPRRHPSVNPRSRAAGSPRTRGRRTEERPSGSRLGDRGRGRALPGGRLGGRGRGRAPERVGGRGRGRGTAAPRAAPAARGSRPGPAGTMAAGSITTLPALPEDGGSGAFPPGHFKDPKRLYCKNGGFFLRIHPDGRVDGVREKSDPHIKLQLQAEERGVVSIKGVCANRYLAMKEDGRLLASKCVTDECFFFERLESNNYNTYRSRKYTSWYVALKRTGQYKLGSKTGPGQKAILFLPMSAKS
Sequence of Follistatin (Homo sapiens) (P19883 whole entry, looked up): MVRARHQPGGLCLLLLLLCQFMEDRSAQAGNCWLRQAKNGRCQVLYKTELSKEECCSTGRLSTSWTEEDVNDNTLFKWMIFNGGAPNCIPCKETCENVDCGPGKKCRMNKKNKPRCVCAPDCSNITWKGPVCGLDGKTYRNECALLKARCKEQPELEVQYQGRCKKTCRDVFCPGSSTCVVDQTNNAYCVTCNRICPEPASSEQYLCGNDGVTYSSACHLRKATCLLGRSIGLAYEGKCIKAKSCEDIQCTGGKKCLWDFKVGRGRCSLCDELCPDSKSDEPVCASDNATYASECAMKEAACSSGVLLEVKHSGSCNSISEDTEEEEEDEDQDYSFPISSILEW

`CCN1C(=O)[C@H]2[C@H]3[C@H](O)[C@H](O)CC(=NOC[C@@H](O)[C@H]4O[C@@H]5OC(C)(C)O[C@@H]5[C@H]4O)[C@@H]3CC[C@H]2C1=O`: the composite z-score in assay [1] is -0.072; in assay [2], -0.144; in assay [3], -0.212; in [4], -0.0432; in [5] it was 0.387; in assay [6] it was 0.383. Also, the composite z-score with Lefty1 is 0.0533; in assay [8], -0.0038. Besides, the results for the z-score in assay [7] and in assay [9] were -0.548 and -0.819 (inactive), respectively.
Take `CC(=O)OC[C@H]1O[C@H](CC=NOCC[C@@H]2C=C[C@H](OC(C)=O)[C@@H](COC(C)=O)O2)C=C[C@@H]1OC(C)=O`: the composite z-score in [1] was 1.77; in [2], 0.642; in assay [3], -0.216; in assay [4], -0.305; in assay [5] it was 0.447; in assay [6], 1.02. For the same compound, the composite z-score is 1.29 in the assay on Lefty1 and -0.111 in [8]. Further, the z-score in assay [7] is -0.6; in assay [9], 0.966 (inactive).
Take `CC(C)[C@H](NC(=O)OC(C)(C)C)[C@@H](O)CC(=O)C(C)(C)C`: the composite z-score in assay [1] is -0.007; in [2], -0.195; in [3], -0.402; in assay [4], 0.0622; in [5], 0.359; in assay [6] it was 0.516. Moreover, the composite z-score in the assay on Lefty1 is 0.627; in [8], -0.0466. Moreover, the z-score in [7] was 0.109; in [9], 0.0879 (inactive).
Turning to `CO[C@@H]1COC(=O)CC=C[C@H](C)[C@H](OC)COC(=O)[C@@H]2CCCN2C(=O)CC=C[C@H]1C`, the composite z-score in assay [1] was -0.51; in assay [2], -0.838; in [3] it was -0.226; in assay [4], -2.24; in [5], 1.38; in [6] it was 1.69. The composite z-score in the assay on Lefty1 was 1.45; in [8] it was -1.11. In addition, the z-score in assay [7] was -0.213; in [9], -0.577 (inactive).
`O=C1[C@H]2[C@H]3[C@H](O)[C@H](O)CC(=NOC[C@@H](O)COCc4ccco4)[C@@H]3CC[C@H]2C(=O)N1Cc1ccc2c(c1)OCO2`: the composite z-score in assay [1] is -0.133; in assay [2], -0.499; in [3], -0.347; in [4], -0.952; in [5] it was 1.35; in assay [6], 1.56. The composite z-score with Lefty1 was 0.793; in assay [8], -0.63. For the same compound, the results for the z-score in assay [7] and in [9] were 0.96 and -0.0365 (inactive), respectively.
`CCc1cc2c(nc1CC)CCN(CCC(C)=NO[C@@H]1O[C@H](COC(C)=O)[C@@H](OC(C)=O)[C@H](OC(C)=O)[C@H]1OC(C)=O)C2`: the composite z-score is 0.0815 in assay [1]; 0.286 in [2]; 0.0487 in assay [3]; 0.816 in assay [4]; 1.03 in assay [5]; 0.559 in assay [6]. The composite z-score in the assay on Lefty1 worked out at 1.42; in assay [8] it was 0.167. Also, the z-score was -0.766 in [7] and 1.03 (inactive) in assay [9].
In the case of `CCOC(=O)[C@H](CC(C)C)NC(=O)CCC1CC(OC(=O)NCCc2ccc(F)cc2)CC2(CCCC(COC(=O)NCc3cccc4ccccc34)O2)O1` (stereo not given in full), the composite z-score in [1] was found to be 0.229; in [2], 0.982; in [3] it was 0.2; in assay [4], 0.279; in [5], 1.27; in [6] it was 0.634. Besides, the composite z-score with Lefty1 was 0.774; in assay [8] it was 0.0787. Moreover, the z-score in assay [7] was 0.755; in assay [9], 0.6 (inactive).
As for `CC(C)=CCCC(C)=CCON=C1C[C@@H](O)[C@@H](O)[C@@H]2[C@@H]3C(=O)N(C4CCCCC4)C(=O)[C@@H]3CC[C@H]12`, the composite z-score was determined as 0.857 in assay [1]; 0.573 in assay [2]; 1.12 in assay [3]; 0.573 in [4]; 1.06 in assay [5]; 1.25 in [6]. Moreover, the composite z-score with Lefty1 is 1.48; in assay [8], -0.0924. Besides, the z-score was 0.292 in [7] and -0.0223 (inactive) in assay [9].
For the compound `COc1ccc(COC(=O)NN=C2C[C@@H](O)[C@@H](O)[C@@H]3[C@@H]4C(=O)N(Cc5ccccc5)C(=O)[C@@H]4CC[C@@H]23)cc1`, the composite z-score in assay [1] is 0.57; in [2], 0.343; in assay [3], 0.0398; in [4], -0.113; in assay [5] it was 0.364; in assay [6], 0.164. For the same compound, the composite z-score in the assay on Lefty1 was 0.292; in assay [8] it was -0.0049. Moreover, the z-score was 0.485 in assay [7] and 0.778 (inactive) in [9].
For `CC(=O)OC[C@H]1O[C@H](C#CCC2CCCCC2)C=C[C@@H]1OC(C)=O`, the composite z-score in [1] is 0.502; in assay [2] it was 0.916; in [3] it was -0.146; in assay [4], 0.672; in [5], 0.675; in [6] it was 0.339. In addition, the composite z-score in the assay on Lefty1 was determined as 0.513; in [8], 0.371. Further, the figures for the z-score in assay [7] and in assay [9] were 0.587 and -2.68 (inactive), respectively.
For `CC(CCN1CCCCc2nc(C)c(C)cc21)=NOC[C@@H](O)[C@H]1O[C@@H]2OC(C)(C)O[C@@H]2[C@H]1O`, the composite z-score in assay [1] is 3.04; in assay [2] it was -0.491; in assay [3], -0.319; in assay [4] it was 1.01; in assay [5], 0.416; in [6], 0.937. Besides, the composite z-score with Lefty1 was 1; in [8], -0.163. Besides, the values for the z-score in [7] and in assay [9] were -0.584 and 0.766 (inactive), respectively.
Consider `CCOC(=O)[C@H](Cc1ccccc1)NC(=O)CCC1CC(OC(=O)NCc2cccc3ccccc23)CC2(CCCC(COC(=O)NCCc3ccc(Cl)cc3)O2)O1` (stereo not given in full), for which the composite z-score turned out to be 0.486 in assay [1]; 0.791 in assay [2]; 0.222 in assay [3]; 0.78 in assay [4]; 0.461 in [5]; 0.344 in [6]. The composite z-score in the assay on Lefty1 was 0.414; in [8] it was 0.556. In addition, the z-score in assay [7] is -0.243; in assay [9], 1.36 (inactive).
Consider `CC(CCC(=O)OC[C@H]1O[C@H](C#Cc2ccccc2)C=C[C@@H]1Oc1ccc(C)cc1)=NO[C@H](C)c1cn([C@@H]2COC[C@H]2O)nn1`, for which the composite z-score in [1] was 0.254; in assay [2] it was -0.0794; in assay [3] it was 0.0652; in assay [4], 0.666; in assay [5] it was 0.273; in assay [6], 0.162. Further, the composite z-score in the assay with Lefty1 amounted to 0.317; in assay [8], 0.299. The results for the z-score in [7] and in assay [9] were -0.262 and -2.18 (inactive), respectively.
On to `O=C1C2=CC[C@H]3C(=O)N(Cc4ccccc4)C(=O)[C@H]3[C@H]2[C@H](O)[C@@H]2O[C@H]12`, for which the composite z-score in [1] was 0.198; in assay [2] it was 0.111; in assay [3] it was -0.36; in assay [4], 0.739; in assay [5], -0.267; in assay [6] it was -0.022. Also, the composite z-score is -0.423 in the assay with Lefty1 and 0.254 in assay [8]. The z-score is -0.447 in [7] and -0.174 (inactive) in assay [9].
Regarding `CCN1C(C)=C(C(=O)OC)[C@@H](c2ccccc2)N2C(=O)[C@](O)(C(=O)OC)CC(C(C)=O)=C12`, the composite z-score in assay [1] is -1.01; in assay [2], 0.127; in assay [3] it was 0.0644; in assay [4], 0.123; in [5], 0.398; in assay [6] it was 0.0171. Besides, the composite z-score worked out at 0.638 in the assay with Lefty1 and 0.278 in assay [8]. Further, the values for the z-score in [7] and in assay [9] were 1.07 and -0.695 (inactive), respectively.
Consider `CCOC(=O)CCN1C(=O)[C@H]2[C@H]3[C@H](O)[C@H](O)CC(=O)[C@@H]3CC[C@H]2C1=O`, for which the composite z-score in assay [1] was 0.591; in [2] it was 0.843; in assay [3], -0.0508; in [4], 0.532; in assay [5] it was 0.64; in assay [6] it was 1.28. Besides, the composite z-score in the assay on Lefty1 was 1.38; in assay [8], 0.157. The figures for the z-score in assay [7] and in assay [9] were -0.466 and 0.426 (inactive), respectively.
